Results from ChEMBL document CHEMBL4513216, “Probing the Open Global Health Chemical Diversity Library for Multistage-Active Starting Points for Next-Generation Antimalarials” (ACS Infect Dis, 2020).
Screen size: about 69,000 compounds; about 8,600 (12%) showed an effect of 50% or more. Only a selection was taken, and strong results are over-represented in it overall.

Each compound was assayed on Plasmodium berghei (assay: Screen against P. berghei liver stage (PbLuc), transformed with Luciferase, at 10uM). Settings: tested at 10 uM.
Type: functional, HepG2

| Compound | INHIBITION [%] |
| --- | --- |
| CCN(CC(=O)N(C)C)S(=O)(=O)c1cnc2c(c1)c(C)nn2C | 51.1 |
| O=C(NCCC1CCCCO1)c1coc(COc2ccc(F)cc2)n1 (centres undefined) | 77.8 |
| CC(C(N)=O)N1CCc2onc(-c3cccc(F)c3)c2C1 (centres undefined) | 18.2 |
| Cc1cccc(C)c1-n1nnnc1C1(NCc2ccco2)CCCC1 | 45.4 |
| Cc1cccc(C2(CNC(C)c3nnc(C)o3)CCCC2)c1 (centres undefined) | -10.2 |
| c1cncc(C(Cn2cnnc2)N2CCOCC2)c1 (centres undefined) | 7.31 |
| CC(C)CN1CC[C@@H]2[C@@H]1CCN2S(=O)(=O)c1cn(C)cn1 | 13.7 |
| CCC[C@H]1CN(S(=O)(=O)N(C)Cc2ccccc2)C[C@@H]1N | 77.5 |
| CCN(CC)c1ccc2ccc(C(=O)N(C)C)cn12 | 57.1 |
| Cc1cc(C)c(CNC(=O)N(C)Cc2ccc(F)cc2)c(=O)[nH]1 | 7.27 |
| Cc1nn(C)c(C)c1C(C)NC(=O)Nc1cccnc1N1CCCC1 (centres undefined) | 11.6 |
| CC(C(=O)NCc1ccc(N2CCCCCC2)nc1)n1cncn1 (centres undefined) | 31.2 |
| COCc1nn(C(C)C)c2c1CCN(Cc1nccs1)C2 | -11.6 |
| O=C(CN1CCCCC1Cn1cncn1)NCCc1ccc(F)cc1 (centres undefined) | 43.4 |
| COc1ccnc(N2CCN(C(=O)c3cc(C4CC4)[nH]n3)CC2)n1 | 25.1 |
| CN(C)c1cccc(CNCc2ccc(N3CCOCC3)cc2)c1 | 34.1 |
| O=C(c1ccco1)N1C[C@H]2CCCN(Cc3nccs3)[C@H]2C1 | 1.71 |

| Compound | INHIBITION [%] |
| --- | --- |
| Cc1nn(C)c(C)c1-c1cc(-c2cc(CC(=O)O)cs2)nc(N)c1C#N | 45.8 |
| Cc1cc(CNC(=O)C2CC(=O)N(CCN(C)C)C2)cc(C)n1 (centres undefined) | 16.5 |
| Cc1cc2ccncc2n1CC1(O)CCN(C(=O)c2cccnc2)CC1 | 9.98 |
| Cc1cnn(CCNCc2cccc(C#N)c2)c1 | 32.2 |
| CC(C)c1nnc(NC(=O)N2CCCC2c2ccncc2)s1 (centres undefined) | -32.3 |
| O=C(Nc1nncs1)N1CCC(c2ccc(O)cc2)CC1 | -1.45 |
| Cc1cc(C)n(CC2CN(CC(=O)NC3CCOCC3)CCO2)n1 (centres undefined) | 36.1 |
| Cn1cccc1C(=O)N1CCn2cc(CN3CCCC3)nc2C1 | 52 |
| O[C@@H]1CC(CNCC2CC2)(COc2cccnc2)C[C@@H]1O (some centres undefined) | 51 |
| CC(C(=O)NCc1ccnc(N2CCCCCC2)c1)n1cccn1 (centres undefined) | -39.6 |
| Cc1cc(CN2CCN(C(=O)NCc3c(C)noc3C)CC2)on1 | 44.3 |
| CC(=O)N1CCCC(Cc2cncc(Br)c2)CC1 (centres undefined) | 54.6 |
| CC(C)CC(C)NC1CCN(c2cccc(-c3cscn3)c2)CC1 (centres undefined) | 34.1 |
| COc1ccc(CN(CC2CCCO2)c2nc3c(s2)c(C)nn3C)cc1 (centres undefined) | 87.1 |
| O=C(N1CCCCC1)N1CCCC1c1nnc2n1CCNC2 (centres undefined) | 36.6 |
| CN(Cc1noc(-c2ccccc2)n1)C(=O)CSc1nnc(N)s1 | 18.9 |
| COc1ccc(C2CCCN2Cc2ccc(S(=O)(=O)N(C)C)o2)cc1 (centres undefined) | 37.4 |
